Data: PubChem BioAssay (NCATS)
Results filed as inconclusive are left out. The source made the active and inactive calls. Calls follow the shape of the dose curve; as a rule, active = well fitted cell-killing curve with a large enough effect; inconclusive = small, poorly fitted or top-dose-only effect; inactive = flat fitted curve, though single readings scatter.

Assay: Cell Viability - NIH 3T3 (AID 541);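 also: plate controls were DMSO alone for no effect and tamoxifen positive control for full effect; nearly all actives have a fitted effect of over 25% in size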
Details: NIH 3T3 cell viability, qHTS; activity change, negative = cytotoxicity: at 92.2 µM (top of the series)
Text: NIH Chemical Genomics Center [NCGC]
NIH Molecular Libraries Screening Centers Network [MLSCN]
National Institutes of Environmental Health Sciences [NIEHS]
National Toxicology Program [NTP]
We have developed a 1536-well cell-based assay for quantitative high throughput screening (qHTS) against a number of cell lines to determine in vitro cytotoxicity of small molecules. This particular assay uses the NIH 3T3 fibroblast cell line which is established from NIH Swiss mouse embryo.
NCGC Assay Protocol Summary:
The CellTiter-Glo luminescent cell viability assay (Promega) is a homogeneous method to measure the number of viable cells in culture. The end point readout of this assay is based on quantitation of intracellular ATP, an indicator of metabolic activity, using the luciferase reaction. Luciferase catalyzes the oxidation of beetle Luciferin to oxyluciferin and light in the presence of ATP. The luminescent signal is proportional to amount of ATP present.
Using the CellTiter-Glo luminescent cell viability assay, the amount of cellular ATP was measured in the NIH 3T3 cell line with complete culture medium following compound treatment for 40 hours. The assay was performed in opaque white Kalypsys 1536-well plates. In the screen, tamoxifen and doxorubicin were used as positive controls. Library compounds were measured for their ability to cause acute toxicity in the cell line, as reflected by a decrease in intracellular ATP levels, in a concentration-dependent manner. […] AC50 values were determined from concentration-response data modeled with the standard Hill equation.
qHTS protocol for CellTiter Glo NIH 3T3 cellular assay
[Step] [Parameter] [Value] [Description]
1. Reagent; 5 uL; 1000 NIH 3T3 cells/well
2. Time; 5 hr; 37 °C incubation
4. Controls; 23 nL; Tamoxifen 0.34 uM to 100 uM & Doxorubicin 0.02 nM to 100 uM
5. Time; 40 hr; 37 °C incubation
6. Reagent; 5 uL; CellTiter Glo reagent
7. Time; 20 min; Room Temperature
8. Detection; Luminescence; Viewlux plate reader
Keywords: cell viability, cytotoxicity, NIH 3T3 cell line, luminescence, NTPHTS, NTPHTS_NCGC, NIEHS, EPA, DSSTox, MLSMR, MLSCN, NIH Roadmap, qHTS, NCGC

Row | SMILES | activity change, negative = cytotoxicity
1 | Cc1ccc2nc(-c3ccc(N)cc3)sc2c1S(=O)(=O)O | -8.02% (inactive)
2 | CC(=O)c1ccccc1[N+](=O)[O-] | -11.1% (inactive)
3 | BrC(Br)C(Br)Br | 9.47% (inactive)
4 | C=C(C)C(=O)OCC(C)C | 20.4% (inactive)
5 | Oc1c(Cl)ccc(Cl)c1Cl | -17.4% (inactive)
6 | C=CCn1c(=O)n(CC=C)c(=O)n(CC=C)c1=O | -18.6% (inactive)
7 | Cc1ccc(S(=O)(=O)NC2CCCCC2)cc1 | -10.8% (inactive)
8 | C=CCOC(=O)CCCCCCCC | -11.5% (inactive)
9 | O=C(O)c1ccccc1[N+](=O)[O-] | 3.41% (inactive)
10 | N#Cc1ccccc1 | 2.34% (inactive)
11 | Cc1ccc(Br)cc1 | -7.59% (inactive)
12 | [O-]/[N+](=N\O)c1ccccc1 | -4.6% (inactive)
13 | CC(=O)OC(C)C | -3.64% (inactive)
14 | O=[N+]([O-])c1ccc(NCCO)c(OCCO)c1 | 2.92% (inactive)
15 | CC(C)Nc1ccccc1 | -10.7% (inactive)
16 | CC(=O)Nc1ccc(C)cc1 | -21.1% (inactive)
17 | O=C(O)c1ccc(Cl)c(Cl)c1 | -25% (inactive)
18 | Cc1ccc2c(c1[N+](=O)[O-])C(=O)c1ccccc1C2=O | -17.6% (inactive)
19 | CCCC=O | -20.7% (inactive)
20 | Cc1ccccc1Br | -19.7% (inactive)

Row | SMILES | activity change, negative = cytotoxicity
21 | COCCOC(=O)c1ccccc1C(=O)OCCOC | -5.9% (inactive)
22 | ON=C1CCCCC1 | -2.05% (inactive)
23 | CC(=O)c1ccccn1 | -5.42% (inactive)
24 | CC(=O)OC(C)=O | -17.5% (inactive)
25 | C/C=C1\CC2C=CC1C2 (stereo not given) | -6.8% (inactive)
26 | c1ccc(Oc2ccccc2)cc1 | 0.241% (inactive)
27 | O=C(O)c1c(Cl)cccc1Cl | -20.9% (inactive)
28 | c1ccc2c(c1)Oc1ccccc1S2 | -13.2% (inactive)
29 | Cc1ccc2oc(=O)ccc2c1 | -21.1% (inactive)
30 | Cc1cccc(C(=O)O)c1[N+](=O)[O-] | 1.26% (inactive)
31 | Nc1nc(CC(=O)O)cs1 | -10.1% (inactive)
32 | CCCCC(CC)CNCC(CC)CCCC (stereo not given) | -2.64% (inactive)
33 | Cc1cc(C)cc([N+](=O)[O-])c1 | -12.4% (inactive)
34 | C1CCC2OC2C1 (stereo not given) | -21.8% (inactive)
35 | COC(=O)c1ccccc1 | -3.8% (inactive)
36 | CC(C)c1ccccc1 | 0.891% (inactive)
37 | FB(F)F | -5.67% (inactive)
38 | Cc1ccc(N(C)C)cc1 | -17% (inactive)
39 | C=C(C)C(=O)OCC(C)O (stereo not given) | 5.28% (inactive)
40 | CCCCCCCCC/C=C/CC1CC(=O)OC1=O (stereo not given) | -4.35% (inactive)
